Source: PubChem BioAssay (EPA / NIEHS)
Several values for one entry are separate records, joined by “and”; a condition that tells them apart may be missing. Identical values can stand only once. Some compounds were tested as several samples or in several runs, with calls that do not always agree. Activity calls are given as the source filed them. How the source made its calls: active means hit-call score of the fitted dose curve at least 0.9, where 1 is the maximum; inactive means score below 0.9.

What was measured:
[1] = biological target: Paired box protein Pax-6 (Homo sapiens) (UniProt P26367); test: ATG_Pax6_CIS: Attagene CIS-FACTORIAL HepG2 Assay for human Paired Box 6 (PAX6) (AID 2282956); settings: HepG2 CIS-FACTORIAL PAX6 reporter transcription, RNA readout; actives raise or lower the signal
Procedure, shortened: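 Values derive from bidirectional curve fitting of reporter mRNA signal relative to DMSO. HepG2 cells bearing transfected cis-regulated MRTUs were exposed for 24 h; transcripts were read by RT-PCR and capillary electrophoresis.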

[2] = ATG_PXRE_CIS: Attagene CIS-FACTORIAL HepG2 Assay for human Pregnane X Receptor Element (PXRE) (AID 2282957); settings: HepG2 Attagene CIS-FACTORIAL PXRE reporter, mRNA; actives raise or lower the signal
Procedure, shortened: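 Read-out: fluorescence of reporter-specific RT-PCR products resolved by capillary electrophoresis, fitted bidirectionally relative to DMSO. Human HepG2 liver cells carried transfected cis-promoter reporter units and were exposed to chemicals for 24 h.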

[3] = ATG_PPRE_CIS: Attagene CIS-FACTORIAL HepG2 Assay for human Peroxisome Proliferator-activated Response Element (PPRE) (AID 2282958); settings: HepG2 PPRE cis-element reporter, Attagene transcription factor profiling; actives raise or lower the signal
Procedure, shortened: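 Endogenous PPRE-driven transcription is measured in HepG2 cells carrying transfected multi-reporter constructs. Reporter transcripts are quantified by RT-PCR, HpaI digestion and capillary electrophoresis 24 h after dosing. DMSO baseline, bidirectional fit.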

[4] = ATG_RORE_CIS: Attagene CIS-FACTORIAL HepG2 Assay for human RAR-related Orphan Receptor Element (RORE) (AID 2282959); settings: HepG2 Attagene cis-factorial RORE reporter, mRNA; actives raise or lower the signal
Procedure, shortened: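 RORE reporter transcripts reflecting endogenous factor activity were read after 24 h compound exposure of transfected HepG2 cells, using reverse transcription, PCR, fluorescent labelling and capillary electrophoresis sizing. Gain or loss fitted against DMSO.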

[5] = ATG_Sox_CIS: Attagene CIS-FACTORIAL HepG2 Assay for human SRY-box transcription factor (SOX) (AID 2282960); settings: HepG2 Attagene cis-factorial SOX reporter, mRNA; actives raise or lower the signal
Procedure, shortened: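 Reporter transcripts, measured by RT-PCR and capillary electrophoresis of labelled fragments, report endogenous SOX transcription factor activity. Transiently transfected human HepG2 cells receive chemical for 24 h; changes in either direction are fitted relative to DMSO.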

[6] = biological target: Transcription factor Sp1 (Homo sapiens) (UniProt P08047); test: ATG_Sp1_CIS: Attagene CIS-FACTORIAL HepG2 Assay for human Specificity Protein 1 (Sp1) (AID 2282961); settings: HepG2 Sp1 cis-reporter transcription, actives raise or lower the signal
Procedure, shortened: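 Read-out is reporter transcript level, measured by RT-PCR and fluorescent capillary electrophoresis after 24 h chemical treatment. System: transiently transfected HepG2 cells reporting endogenous transcription factor activity; gain or loss fitted against DMSO baseline.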

[7] = ATG_SREBP_CIS: Attagene CIS-FACTORIAL HepG2 Assay for human Sterol Regulatory Element Binding (SREBP) (AID 2282962); settings: HepG2 Attagene cis-factorial SREBP reporter, mRNA; actives raise or lower the signal
Procedure, shortened: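 Values derive from bidirectional curve fitting with DMSO as baseline. The underlying measurement is reporter mRNA from cis-element-regulated units in transiently transfected HepG2, quantified by RT-PCR and capillary electrophoresis after 24 h exposure.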

[8] = biological target: Signal transducer and activator of transcription 3 (Homo sapiens) (UniProt P40763); test: ATG_STAT3_CIS: Attagene CIS-FACTORIAL HepG2 Assay for human Signal Transducer and Activator of Transcription 3 (STAT3) (AID 2282963); settings: HepG2, Attagene cis-factorial STAT3 reporter transcription; actives raise or lower the signal
Procedure, shortened: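 Readout: fluorescent reporter mRNA fragments resolved by capillary electrophoresis. Setup: HepG2 transfected with MRTUs reporting endogenous transcription-factor activity, dosed 24 h. Gain or loss of signal fitted bidirectionally against DMSO control.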

[9] = ATG_TA_CIS: Attagene CIS-FACTORIAL HepG2 Assay for human TA Basal Promoter (AID 2282964); settings: HepG2 Attagene CIS-factorial TA basal promoter reporter; actives raise or lower the signal
Procedure, shortened: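 Transfected HepG2, 24 h compound exposure; RNA → RT-PCR → FAM primer extension → HpaI cut → CE fluorescence. Gain/loss-of-signal fitted against DMSO negative control. Background-control readout.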

[10] = ATG_TCF_b_cat_CIS: Attagene CIS-FACTORIAL HepG2 Assay for human T-Cell-Factor with beta-catenin (TCF/b-cat) (AID 2282965); settings: HepG2 TCF/beta-catenin cis-reporter transcription, actives raise or lower the signal
Procedure, shortened: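 HepG2, transient MRTU transfection, cis-element-driven reporters (endogenous TFs). 24 h compound exposure. Readout: reporter mRNA by RT-PCR + 6-FAM primer extension, HpaI digest, capillary electrophoresis. Gain/loss fit vs DMSO baseline.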

Measured: AC50

Chain of Paired box protein Pax-6 (Homo sapiens) (P26367 whole entry, looked up): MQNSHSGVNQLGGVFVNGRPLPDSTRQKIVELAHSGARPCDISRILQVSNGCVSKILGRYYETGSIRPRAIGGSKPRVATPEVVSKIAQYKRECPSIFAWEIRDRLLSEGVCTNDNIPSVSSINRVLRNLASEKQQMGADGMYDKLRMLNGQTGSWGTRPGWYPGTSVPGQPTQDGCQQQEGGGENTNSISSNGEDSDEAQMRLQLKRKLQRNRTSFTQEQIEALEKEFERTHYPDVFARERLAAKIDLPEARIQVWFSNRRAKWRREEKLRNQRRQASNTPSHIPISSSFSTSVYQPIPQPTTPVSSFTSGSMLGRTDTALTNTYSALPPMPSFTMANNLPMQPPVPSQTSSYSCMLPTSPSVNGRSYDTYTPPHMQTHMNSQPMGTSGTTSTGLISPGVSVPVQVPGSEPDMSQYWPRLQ
Chain of Signal transducer and activator of transcription 3 (Homo sapiens) (P40763 whole entry, looked up, the tested form may be a part): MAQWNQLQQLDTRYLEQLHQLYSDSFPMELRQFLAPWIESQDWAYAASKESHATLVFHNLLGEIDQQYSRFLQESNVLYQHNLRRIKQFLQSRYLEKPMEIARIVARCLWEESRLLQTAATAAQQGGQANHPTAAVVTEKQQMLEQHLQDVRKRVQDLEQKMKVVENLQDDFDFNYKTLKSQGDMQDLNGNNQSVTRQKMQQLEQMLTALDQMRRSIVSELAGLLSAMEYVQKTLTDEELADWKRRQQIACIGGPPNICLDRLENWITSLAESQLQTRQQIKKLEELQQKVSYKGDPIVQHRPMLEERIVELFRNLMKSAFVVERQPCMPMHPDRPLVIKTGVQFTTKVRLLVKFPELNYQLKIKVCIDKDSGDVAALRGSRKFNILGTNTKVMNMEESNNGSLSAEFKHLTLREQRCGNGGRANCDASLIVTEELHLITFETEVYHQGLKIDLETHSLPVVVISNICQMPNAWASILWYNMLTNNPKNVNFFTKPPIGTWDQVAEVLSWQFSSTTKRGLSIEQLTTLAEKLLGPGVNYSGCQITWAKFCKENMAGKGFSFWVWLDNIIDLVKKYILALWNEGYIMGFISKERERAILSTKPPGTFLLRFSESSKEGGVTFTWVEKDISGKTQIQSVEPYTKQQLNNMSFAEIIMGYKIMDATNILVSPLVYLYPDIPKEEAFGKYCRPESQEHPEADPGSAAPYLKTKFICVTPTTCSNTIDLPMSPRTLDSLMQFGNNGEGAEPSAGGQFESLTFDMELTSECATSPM
Chain of Transcription factor Sp1 (Homo sapiens) (P08047 whole entry, looked up): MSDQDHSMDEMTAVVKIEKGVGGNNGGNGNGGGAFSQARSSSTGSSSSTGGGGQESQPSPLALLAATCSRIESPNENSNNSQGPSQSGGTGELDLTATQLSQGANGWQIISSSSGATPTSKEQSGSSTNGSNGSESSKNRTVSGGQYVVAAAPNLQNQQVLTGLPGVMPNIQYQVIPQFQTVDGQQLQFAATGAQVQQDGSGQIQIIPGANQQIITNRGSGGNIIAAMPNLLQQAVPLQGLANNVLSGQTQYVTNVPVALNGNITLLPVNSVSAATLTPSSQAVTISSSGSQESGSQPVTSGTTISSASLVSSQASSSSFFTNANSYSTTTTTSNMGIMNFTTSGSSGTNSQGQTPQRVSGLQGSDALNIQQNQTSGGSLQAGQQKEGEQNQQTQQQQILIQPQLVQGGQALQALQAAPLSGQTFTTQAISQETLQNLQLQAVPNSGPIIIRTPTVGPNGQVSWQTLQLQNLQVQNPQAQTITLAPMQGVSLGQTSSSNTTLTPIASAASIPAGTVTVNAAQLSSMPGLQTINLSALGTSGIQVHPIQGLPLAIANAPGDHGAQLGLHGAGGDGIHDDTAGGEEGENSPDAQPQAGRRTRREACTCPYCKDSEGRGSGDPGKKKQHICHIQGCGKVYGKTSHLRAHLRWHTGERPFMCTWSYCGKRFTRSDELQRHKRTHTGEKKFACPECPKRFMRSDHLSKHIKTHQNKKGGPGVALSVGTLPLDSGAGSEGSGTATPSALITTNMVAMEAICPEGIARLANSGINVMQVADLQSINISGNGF

NS(=O)(=O)C(F)(F)C(F)(F)C(F)(F)C(F)(F)C(F)(F)C(F)(F)C(F)(F)C(F)(F)F
active: [1] 54.8 µM and 92.1 µM | [2] 246 µM | [3] 38.7 µM and 25.8 µM | [4] 78 µM | [5] 83.8 µM | [6] 24.4 µM and 38.7 µM and 27.6 µM | [7] 38.9 µM and 50 µM | [10] 150 µM
inactive: [1] | [2] | [3] | [4] | [5] | [7] | [8] | [9] | [10]

Oc1ccc(C(c2ccc(O)cc2)(C(F)(F)F)C(F)(F)F)cc1
inactive: [1] | [3] | [5] | [6] | [7] | [8] | [9] | [10]
active: [1] 8.18 µM and 16.2 µM | [2] 4.15 µM [middle of 4 runs] | [3] 11.1 µM and 5.95 µM and 16.8 µM | [6] 18.8 µM and 18.4 µM | [10] 11.1 µM and 8.78 µM

C[C@]12CCC(=O)C=C1CC[C@@H]1[C@@H]2CC[C@@]2(C)[C@H]1CC[C@]2(C)O
inactive: [1] | [3] | [4] | [5] | [6] | [7] | [8] | [9] | [10]
active: [7] 57.5 µM and 45.9 µM and 62.4 µM | [10] 55.7 µM and 15.9 µM

Oc1c(Cl)c(Cl)c(Cl)c(Cl)c1Cl
active: [1] 50 µM and 14 µM and 34 µM | [2] 13.6 µM and 12.2 µM and 5.75 µM | [4] 24.1 µM and 5.68 µM and 4.77 µM | [5] 23.5 µM and 31.3 µM | [6] 20.7 µM and 27.9 µM and 166 µM | [7] 50 µM and 83.2 µM | [9] 17.1 µM | [10] 11.8 µM
inactive: [5] | [7] | [8] | [9] | [10]

Nn1cnnc1
inactive: all assays above

CCOP(=S)(OCC)SCSC(C)(C)C
active: [2] 7.42 µM and 2.05 µM | [7] 100 µM and 73.9 µM
not listed: [4]
inactive: all other assays above

Oc1ccc(Cl)cc1Cl
active: [2] 64.5 µM
inactive: all other assays above

CCOCCOC(C)=O
inactive: all assays above

N#Cc1ccc(N(CC(N)=O)CC(F)(F)F)cc1C(F)(F)F
inactive: all assays above

Nc1ccc(-c2ccc(N)cc2)cc1
not listed: [3]
inactive: all other assays above

ClC1=C(Cl)[C@]2(Cl)[C@@H]3[C@@H](Cl)[C@H]4O[C@H]4[C@@H]3C1(Cl)C2(Cl)Cl
active: [2] 3.28 µM | [6] 26.7 µM | [7] 51.4 µM
inactive: all other assays above

O=C(NC(=O)c1cc(F)c(F)cc1Cl)Nc1cc(F)ccc1N1CCC(C(=O)O)CC1
active: [2] 4.65 µM | [7] 4.65 µM
inactive: all other assays above

Clc1ccc(Cl)cc1
inactive: all assays above

CCCN(CCC)N=O
inactive: all assays above

CC#Cc1cc(C)nc(Nc2ccccc2)n1
active: [1] 68.1 µM | [2] 26.5 µM | [4] 51.6 µM | [9] 100 µM | [10] 41.8 µM
inactive: all other assays above

C=CC(N)=O
active: [2] 34 µM
not listed: [3]
inactive: all other assays above

CCC(C)(CC)c1cc(NC(=O)c2c(OC)cccc2OC)on1
active: [2] 0.202 µM | [7] 10.8 µM
inactive: all other assays above

Cc1ccccc1O
inactive: all assays above

Clc1ccc(C(Cl)(Cl)Cl)cc1
not listed: [3]
inactive: all other assays above

O=NN(c1ccccc1)c1ccccc1
active: [2] 27.8 µM
inactive: all other assays above

Cc1cccc([N+](=O)[O-])c1
not listed: [4]
inactive: all other assays above

ClC1=C(Cl)[C@]2(Cl)[C@@H]3[C@H]4C[C@H]([C@@H]5O[C@H]45)[C@@H]3[C@@]1(Cl)C2(Cl)Cl
active: [2] 1.58 µM | [10] 4.74 µM
inactive: all other assays above

Cc1cc2c3c(c1)C(c1ccccc1)=N[C@@H](NC(=O)c1ccncc1)C(=O)N3CC2
active: [1] 100 µM | [2] 0.909 µM | [4] 6.95 µM | [6] 181 µM | [7] 19.9 µM | [9] 100 µM | [10] 35.8 µM
inactive: [3] | [5] | [8]

Cc1cccc(C)c1N
inactive: all assays above

CCNc1nc(NC(C)C)nc(SC)n1
active: [2] 13.5 µM
inactive: all other assays above

CCC(C)c1cc([N+](=O)[O-])cc([N+](=O)[O-])c1O (stereo unspecified)
inactive: [2] | [8] | [9] | [10]
active: [1] 56.2 µM | [3] 16.5 µM | [4] 26.4 µM | [5] 10.8 µM | [6] 20.9 µM | [7] 27.6 µM

COc1ccc(O)c(C(C)(C)C)c1
inactive: [5] | [7] | [8] | [9]
active: [1] 146 µM | [2] 8.2 µM | [6] 184 µM | [10] 162 µM

CCSC(=O)N(CC)C1CCCCC1
active: [2] 12.3 µM
inactive: all other assays above

C1CC2OC2CC1C1CO1 (stereo unspecified)
active: [2] 59.2 µM
inactive: all other assays above

C=CC(=O)NCNC(=O)C=C
not listed: [4]
inactive: all other assays above

CC(c1ccc(O)cc1)(c1ccc(O)cc1)c1ccc(O)cc1
active: [1] 11.1 µM | [2] 0.575 µM | [4] 11.1 µM | [6] 19.6 µM | [7] 2.64 µM | [9] 17.3 µM | [10] 11.9 µM
inactive: [3] | [5] | [8]

CC(C)C(=O)OCC(C)(C)C(OC(=O)C(C)C)C(C)C (stereo unspecified)
active: [2] 26.7 µM
inactive: all other assays above

O=S(=O)(O)C(F)(F)C(F)(F)C(F)(F)C(F)(F)C(F)(F)C(F)(F)F
active: [2] 51.4 µM [middle of 4 runs] | [3] 97.7 µM [middle of 4 runs]
inactive: all other assays above

c1cc2ccc3cccc4ccc(c1)c2c34
active: [2] 8.77 µM
inactive: all other assays above

O=S(=O)(O)C(F)(F)C(F)(F)C(F)(F)C(F)(F)F
inactive: all assays above
